Test [1] concerns the target 5-hydroxytryptamine receptor 2A (Homo sapiens) (UniProt P28223). Put plainly: 5-hydroxytryptamine receptor 2A (HTR2A) small molecule agonists, cell-based qHTS assay (AID 1963587). Also: nearly all actives have a fitted effect of over 30% in size. Also: potency is read from the fitted curve at half-maximal effect. The procedure, abridged: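 HTR2A-CHO cells, plated 18 h at 37 C/5% CO2, dye-loaded 1 h at 37 C; compounds in DMSO added by pin tool (agonist mode). Intracellular calcium flux read as kinetic fluorescence on FDSS over 2 min at 1 s intervals.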

Test [2] concerns the target Muscarinic acetylcholine receptor M1 (Homo sapiens) (UniProt P11229). Put plainly: Cholinergic receptor muscarinic 1 (CHRM1) small molecule antagonists, cell-based qHTS assay (AID 1963588). Also: nearly all actives have a fitted effect of over 40% in size. Also: potency is read from the fitted curve at half-maximal effect. The procedure, abridged: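 CHRM1-CHO calcium-flux assay, antagonist mode. Cells were seeded 18 h, dye-loaded 1 h at 37 C and given compound for 5 min at RT, then acetylcholine was added at 50nM. FDSS fluorescence was read 3 min; 15 concentrations, three runs.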

Test [3] shares this target. Put plainly: Cholinergic receptor muscarinic 1 (CHRM1) small molecule agonists, cell-based qHTS assay (AID 1963589). Also: nearly all actives have a fitted effect of over 35% in size. Put shortly: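 CHO cells stably expressing human CHRM1 were loaded with calcium dye for 1 h at 37 C, then compound was added in agonist mode. Intracellular calcium fluorescence was followed kinetically at 1 s intervals. Fifteen concentrations were tested in three independent runs.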
Background: qHTS replaces the single test concentration by a dilution series.

Test [4] is described as follows: p53 small molecule agonists, cell-based qHTS assay with human liver microsomes (AID 1963577). The procedure, abridged: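 p53RE-bla cells, 4,000/well, compound added after 5 h, with human liver microsomes 0.5 mg/mL and NADPH 0.5 mg/mL final; 16 h at 37 C, then LiveBLAzer 2 h RT, fluorescence.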
The nature of test [5]: p53 small molecule agonists, cell-based qHTS assay with rat liver microsomes (AID 1963578). Put shortly:
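p53RE-bla cells, 4,000/well, pre-incubated 5 h, then given compounds plus rat liver microsomes (0.5 mg/mL final) and NADPH (0.5 mg/mL final). Incubation 16 h at 37 C; beta-lactamase reporter read by LiveBLAzer fluorescence after 2 h at room temperature.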

Test [6] can be described thus: p53 small molecule agonists, cell-based qHTS assay with human liver microsomes: qHTS cell viability counter screen (AID 1963579). Also: nearly all actives have a fitted effect of over 45% in size. Also: potency is read from the fitted curve at half-maximal effect. Put shortly:
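p53RE-bla cells, 4,000/well, dosed 5 hours after plating, with human liver microsomes (0.5 mg/mL final) plus NADPH (0.5 mg/mL final), 16 hours at 37 C. Viability read as CellTiter-Glo luminescence after 30 min at room temperature.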

Test [7] in a line: p53 small molecule agonists, cell-based qHTS assay with rat liver microsomes: qHTS cell viability counter screen (AID 1963580). Also: nearly all actives have a fitted effect of over 45% in size. The procedure, abridged: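 In HCT-116 cells carrying a p53 response element-bla reporter, compounds were metabolically activated in situ by rat liver microsomes with NADPH over 16 h. Cell ATP content then served as the cytotoxicity measure.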
Test [8] is described as follows: p53 small molecule agonists, cell-based qHTS assay: qHTS cell viability counter screen (AID 1963581). Also: nearly all actives have a fitted effect of over 45% in size. Also: potency is read from the fitted curve at half-maximal effect. Put shortly: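 p53RE-bla HCT-116 cells, compounds added 5 h after plating and incubated 16 h at 37 C. Cytotoxicity measured in the same wells as intracellular ATP by CellTiter-Glo luminescence after 30 min at room temperature.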
The nature of test [9]: p53 small molecule agonists, cell-based qHTS assay (AID 1963582; active = well fitted activation curve with a large enough effect in the signal ratio in the repeat runs, not every such curve was filed as active; the % refers to the signal ratio). Put shortly:
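p53RE-bla reporter cells, compounds added in DMSO after 5 h plating, incubated 16 h at 37 C. Beta-lactamase read via 2 h room-temperature LiveBLAzer B/G FRET substrate, fluorescence intensity.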

Test [10] addresses KiSS-1 receptor (Homo sapiens) (UniProt Q969F8). Put plainly: Human kisspeptin (KISS1R) small molecule agonists, calcium flux assay in KISS1R-HEK293 cells (AID 1920064; active = well fitted activation curve with a large enough effect in the repeat runs). The procedure, abridged: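 HEK293 cells stably expressing human KISS1R were loaded with calcium dye for 1 h at 37 C, then given compound; fluorescence (Ex/Em 480/540) was read kinetically for 3 min. Fifteen concentrations, triplicate.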
For orientation: A change in cytosolic calcium serves as a functional read-out for many receptors and channels.

Test [11] can be described thus: G protein-coupled receptor (GPCR) small molecule agonists, calcium flux assay: HEK293 wild type cell line counter screen (AID 1920065). The procedure, abridged: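 Wild-type HEK293 cells plated 18 h, loaded with calcium dye 1 h at 37 C, then compounds added in agonist mode (ATP as positive control). Kinetic fluorescence Ex/Em 480/540 recorded 3 min at 1 sec intervals; 15 concentrations, triplicate.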

Test [12] deals with 5-hydroxytryptamine receptor 2A (Homo sapiens) (UniProt P28223). Put plainly: 5-hydroxytryptamine receptor 2A (HTR2A) small molecule antagonists, cell-based qHTS assay (AID 1963586). Also: nearly all actives have a fitted effect of over 45% in size. Also: potency is read from the fitted curve at half-maximal effect. Put shortly:
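Antagonist-mode intracellular calcium assay: DOI (4 nM) added after 5 min compound pre-incubation at room temperature to dye-loaded HTR2A-CHO cells. Fluorescence followed for 3 min, sampled every second.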

The nature of test [13]: cAMP Responsive Elements (CRE) small molecule agonists, cell-based qHTS assay (AID 1963590). The procedure, abridged:
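CRE-bla HEK 293T cells, 2,000/well in DMEM with 10% dialyzed FBS and 25 mM HEPES, pre-incubated 18 h at 37 C, then exposed to compound 3 h at 37 C. Beta-lactamase reporter read with LiveBLAzer B/G FRET substrate after 2 h at room temperature.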

Test [14] is described as follows: cAMP Responsive Elements (CRE) small molecule antagonists, cell-based qHTS assay (AID 1963591; active = well fitted inhibition curve with a large enough effect in the signal ratio in the repeat runs, not every such curve was filed as active; the % refers to the signal ratio; also: potency is read from the fitted curve at half-maximal effect). The procedure, abridged:
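CRE-bla HEK293T cells plated 18 h, then given compound plus NKH477 at 0.25 uM final for 3 h at 37C. Beta-lactamase reporter read with LiveBLAzer B/G FRET substrate after 2 h at room temperature.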

The target of test [15] is Beta-2 adrenergic receptor (Homo sapiens) (UniProt P07550). Put plainly: Adrenergic beta2 receptor (ADRB2) small molecule antagonists, cell-based qHTS assay (AID 1963592). Also: series mostly up to about 92 µM; nearly all actives have a fitted effect of over 50% in size. The procedure, abridged: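 Cells (CHO, stable ADRB2 overexpression) incubated 18-20hr at 37C; compounds added from DMSO; agonist mix (1nM isoproterenol, 100uM IBMX, 25uM Ro-20-1724) added; 0.5hr RT; d2-cAMP and anti-cAMP-cryptate added; 1hr RT; 665/615 nm read.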
Beta-2 adrenergic receptor (Homo sapiens), sequence (P07550 whole entry, looked up): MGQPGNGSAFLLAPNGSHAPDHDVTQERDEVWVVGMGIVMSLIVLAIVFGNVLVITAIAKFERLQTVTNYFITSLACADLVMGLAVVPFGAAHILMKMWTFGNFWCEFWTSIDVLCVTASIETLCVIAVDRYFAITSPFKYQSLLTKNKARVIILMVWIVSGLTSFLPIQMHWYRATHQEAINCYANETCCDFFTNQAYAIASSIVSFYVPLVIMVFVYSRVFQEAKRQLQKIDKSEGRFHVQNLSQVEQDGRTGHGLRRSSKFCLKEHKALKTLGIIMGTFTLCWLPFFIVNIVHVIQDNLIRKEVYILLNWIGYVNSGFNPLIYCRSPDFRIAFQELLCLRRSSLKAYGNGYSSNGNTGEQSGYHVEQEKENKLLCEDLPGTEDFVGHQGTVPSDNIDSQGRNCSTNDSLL

For test [16] the target is unchanged. The experiment in a line: Adrenergic beta2 receptor (ADRB2) small molecule agonists, cell-based qHTS assay (AID 1963593).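 Also: CHO cells stably overexpressing human ADRB2.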 The procedure, abridged: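 CHO cells stably over-expressing ADRB2 were plated overnight at 37C, then dosed with compounds plus a stimulation mix containing 100uM IBMX and 25uM Ro-20-1724 for 0.5hr at room temperature. cAMP was measured by HTRF competition, 1hr.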

The target of test [17] is D(2) dopamine receptor (Homo sapiens) (UniProt P14416). Put plainly: Dopamine D2 receptor (DRD2) small molecule antagonists, cell-based qHTS assay (AID 1963595; active = well fitted inhibition curve with a large enough effect in the signal ratio in the repeat runs, with a control signal flat; the % refers to the signal ratio). The procedure, abridged: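 DRD2-HEK293; 0.1 mM Ro20-1724; cpd 10 min RT; NKH477 200 nM + quinpirole 12 nM, 30 min RT; HTRF cAMP (cAMP-d2/anti-cAMP cryptate), 665/620 nm ratio after 1 h.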
D(2) dopamine receptor (Homo sapiens), sequence (P14416 whole entry, looked up): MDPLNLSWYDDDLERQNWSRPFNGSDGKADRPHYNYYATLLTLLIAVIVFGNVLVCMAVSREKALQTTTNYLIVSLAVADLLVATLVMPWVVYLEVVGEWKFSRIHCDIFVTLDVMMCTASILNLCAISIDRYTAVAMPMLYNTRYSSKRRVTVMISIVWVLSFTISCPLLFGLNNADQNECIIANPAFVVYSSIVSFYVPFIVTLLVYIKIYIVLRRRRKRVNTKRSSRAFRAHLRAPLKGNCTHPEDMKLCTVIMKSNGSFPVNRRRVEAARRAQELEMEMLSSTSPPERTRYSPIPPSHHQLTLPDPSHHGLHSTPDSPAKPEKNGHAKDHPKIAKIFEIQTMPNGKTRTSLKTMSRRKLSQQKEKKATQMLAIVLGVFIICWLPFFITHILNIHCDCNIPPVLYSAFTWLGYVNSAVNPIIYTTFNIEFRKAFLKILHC
The target is the same in test [18]. Put plainly: Dopamine D2 receptor (DRD2) small molecule agonists, cell-based qHTS assay (AID 1963594). Also: nearly all actives have a fitted effect of over 35% in size. The procedure, abridged: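 HEK293 cells stably expressing DRD2 were cultured 24 h at 37 C, then given Ro20-1724 (0.1 mM final) and compounds for 10 min at room temperature. NKH477 (200nM) was then added for 30 min. cAMP was read by HTRF.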
Test [19] concerns the target Gonadotropin-releasing hormone receptor (Homo sapiens) (UniProt P30968). The experiment in a line: Human gonadotropin-releasing hormone receptor (GnRHR) small molecule agonists, calcium flux assay in GnRHR-HEK293 cells (AID 1920063). Also: nearly all actives have a fitted effect of over 35% in size. Put shortly:
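HEK293 cells stably expressing human GnRHR were dye-loaded for 1 h at 37 C. Compound was added in agonist mode and fluorescence (Ex/Em 480/540) recorded kinetically for 3 min. Fifteen concentrations, triplicates.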

The structures appear in SMILES notation. Several values for one entry are separate records, joined by “and”; a condition that tells them apart may be missing. Identical values can stand only once. Records with an inconclusive call do not appear. Some structures have more than one record in an assay (separate samples or runs), and their calls can disagree. Activity calls are given as the source filed them. Unless noted, calls follow the shape of the full dose curve.

Muscarinic acetylcholine receptor M1 (Homo sapiens), sequence (P11229 whole entry, looked up): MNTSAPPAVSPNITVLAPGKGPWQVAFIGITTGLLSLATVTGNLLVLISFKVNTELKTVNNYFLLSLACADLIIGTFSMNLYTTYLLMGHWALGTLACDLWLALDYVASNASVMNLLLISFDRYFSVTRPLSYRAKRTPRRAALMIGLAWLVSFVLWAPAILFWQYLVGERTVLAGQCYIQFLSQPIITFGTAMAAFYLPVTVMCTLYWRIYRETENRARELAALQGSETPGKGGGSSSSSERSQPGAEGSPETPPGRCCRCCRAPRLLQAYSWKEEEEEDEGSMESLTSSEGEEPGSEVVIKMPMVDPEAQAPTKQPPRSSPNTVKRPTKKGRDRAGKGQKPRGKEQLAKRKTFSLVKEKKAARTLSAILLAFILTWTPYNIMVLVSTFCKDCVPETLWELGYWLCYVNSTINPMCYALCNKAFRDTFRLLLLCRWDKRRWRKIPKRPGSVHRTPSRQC
5-hydroxytryptamine receptor 2A (Homo sapiens), sequence (P28223 whole entry, looked up): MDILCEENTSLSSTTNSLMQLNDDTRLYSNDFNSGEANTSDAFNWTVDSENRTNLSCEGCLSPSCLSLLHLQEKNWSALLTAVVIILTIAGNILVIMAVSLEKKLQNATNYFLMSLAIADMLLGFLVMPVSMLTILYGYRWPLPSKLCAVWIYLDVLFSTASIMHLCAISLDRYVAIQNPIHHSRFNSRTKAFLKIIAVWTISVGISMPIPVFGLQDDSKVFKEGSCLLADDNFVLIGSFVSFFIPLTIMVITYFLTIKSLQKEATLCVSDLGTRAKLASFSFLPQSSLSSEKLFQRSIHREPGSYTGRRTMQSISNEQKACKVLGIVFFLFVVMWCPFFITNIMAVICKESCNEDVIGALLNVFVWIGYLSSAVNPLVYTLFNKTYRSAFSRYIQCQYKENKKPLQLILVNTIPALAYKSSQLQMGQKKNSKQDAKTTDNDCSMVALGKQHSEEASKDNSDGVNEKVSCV
Gonadotropin-releasing hormone receptor (Homo sapiens), sequence (P30968 whole entry, looked up): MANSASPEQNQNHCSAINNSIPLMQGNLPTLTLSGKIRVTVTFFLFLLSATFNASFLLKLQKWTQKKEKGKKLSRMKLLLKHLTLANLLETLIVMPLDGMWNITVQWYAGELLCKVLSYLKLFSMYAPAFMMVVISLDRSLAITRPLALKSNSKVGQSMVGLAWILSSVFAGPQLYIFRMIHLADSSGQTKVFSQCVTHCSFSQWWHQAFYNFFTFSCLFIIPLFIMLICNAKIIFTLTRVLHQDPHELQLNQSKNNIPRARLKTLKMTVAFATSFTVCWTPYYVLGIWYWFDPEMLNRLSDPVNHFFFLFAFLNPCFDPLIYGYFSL
KiSS-1 receptor (Homo sapiens), sequence (Q969F8 whole entry, looked up): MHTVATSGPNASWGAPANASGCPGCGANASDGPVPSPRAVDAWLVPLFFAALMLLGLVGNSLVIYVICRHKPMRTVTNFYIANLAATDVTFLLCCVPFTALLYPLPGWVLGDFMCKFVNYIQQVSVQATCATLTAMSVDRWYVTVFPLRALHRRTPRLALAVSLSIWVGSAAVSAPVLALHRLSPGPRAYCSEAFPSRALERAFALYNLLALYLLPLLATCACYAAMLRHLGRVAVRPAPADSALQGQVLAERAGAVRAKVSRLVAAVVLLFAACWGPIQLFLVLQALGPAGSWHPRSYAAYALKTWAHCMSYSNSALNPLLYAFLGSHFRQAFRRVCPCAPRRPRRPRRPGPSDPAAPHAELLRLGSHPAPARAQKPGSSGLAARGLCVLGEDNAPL

Consider `NC(=O)CC[C@@H]1NC(=O)[C@H](Cc2ccccc2)NC(=O)[C@H](Cc2ccc(O)cc2)NC(=O)CCSSC[C@@H](C(=O)N2CCC[C@H]2C(=O)N[C@@H](CCCN=C(N)N)C(=O)NCC(N)=O)NC(=O)[C@H](CC(N)=O)NC1=O`, for which the Potency entry in test [1], in test [2] and in test [3] was “inactive” in each case.

For the compound `c1ccccc1`, the Potency result in test [4], in test [5], in test [6], in test [7], in test [8] and in test [9] was “inactive” each time.

For the compound `COc1cccc2c1C(=O)c1c(O)c3c(c(O)c1C2=O)C[C@@](O)(C(=O)CO)CC3OC1CC(N2CCOC(OC)C2)C(O)C(C)O1` (stereo partly specified), the Potency result in [10], in test [11], in test [4], in test [5], in [12] and in test [2] was “inactive” throughout. The Potency result in test [3], in test [13], in [15] and in test [16] was “inactive” in each case. Further, the Potency in [1] is 16.9 µM (active); in test [14] it was 1.19 µM (active).

For the compound `O=[N+]([O-])c1ccccc1Cl`, the Potency result in test [12], in test [1], in test [2], in test [3], in test [15] and in test [16] was “inactive” each time. Moreover, the Potency entry in test [17] was “inactive”.

`CC(C)(C)c1ccc(O)cc1`: the Potency result in test [12], in [1], in test [2], in test [3], in [15] and in [16] was “inactive” each time. Moreover, the Potency result in [18] and in [17] was “inactive” throughout.

Take `CC(C)C[C@H](NC(=O)CNC(=O)[C@H](Cc1ccc(O)cc1)NC(=O)[C@H](CO)NC(=O)[C@H](Cc1c[nH]c2ccccc12)NC(=O)[C@H](Cc1cnc[nH]1)NC(=O)[C@@H]1CCC(=O)N1)C(=O)N[C@@H](CCCN=C(N)N)C(=O)N1CCC[C@H]1C(=O)NCC(N)=O` (stereo in doubt): the Potency entry in test [12], in test [1], in test [2] and in test [3] was “inactive” throughout.

Regarding `CC(C)C(Nc1ccc(C(F)(F)F)cc1Cl)C(=O)OC(C#N)c1cccc(Oc2ccccc2)c1` (stereo unspecified), the Potency result in test [19], in test [10], in test [5], in test [7], in test [8] and in test [2] was “inactive” in each case. Also, the Potency entry in test [3], in test [14], in [15], in test [18] and in test [17] was “inactive” throughout.

On to `CC(C)(c1cc(Cl)c(O)c(Cl)c1)c1cc(Cl)c(O)c(Cl)c1`, for which the Potency result in test [11], in [4], in test [5], in [7], in [8] and in [3] was “inactive” throughout. For the same compound, the Potency result in test [14], in test [15], in [18] and in [17] was “inactive” in each case. Further, the Potency in test [6] is 40.8 µM (active); in [12] it was “inactive and 13.3 µM (active)”; in test [1] it was 55 µM (active) and 24.5 µM (active); in test [2] it was 33.4 µM (active) and inactive.

Consider `O=C(O)C1(c2ccc3c(c2)OC[C@H](Cc2ccc(-c4ccccc4)cc2)[C@H]3O)CCCC1`, for which the Potency result in test [11], in test [7], in test [18] and in [17] was “inactive” in each case. Besides, the Potency in test [6] is 40.8 µM (active); in test [8] it was 32.4 µM (active); in test [12] it was 5.3 µM (active); in test [1], 54.9 µM (active).

For the compound `O=C1Nc2ccc(Cl)cc2C(c2ccccc2)=NC1O` (stereo unspecified), the Potency result in test [19], in [10], in [11], in [8], in test [12] and in test [1] was “inactive” each time. Also, the Potency result in test [2], in test [3], in test [13], in test [15], in test [18] and in [17] was “inactive” each time.

On to `O=C(O)/C=C\C(=O)O`, for which the Potency result in test [4], in test [5], in test [6], in test [7], in test [8] and in [9] was “inactive” throughout.
